According to PubChem BioAssay (Tox21):
Records with an inconclusive call do not appear. Calls of active or inactive are those of the source. Unless noted, the call rests on the fitted dose curve.

What was measured:
[1] = Nuclear factor erythroid 2-related factor 2/antioxidant responsive element (Nrf2/ARE) small molecule agonists: qHTS cell viability counter screen in human keratinocytes (AID 1919968; active means well fitted curve in the direction sought with a large enough effect in the repeat runs; an effect the other way counts as inactive or inconclusive; further: nearly all actives have a fitted effect of over 55% in size; further: potency means the concentration at half of the fitted maximal effect)
Method in brief: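 Fluorescence read-out from CellTiter-Fluor after 1 h at 37 C. Wells held HaCaT-derived ARE-luciferase reporter cells (1,500/well) treated 23 h with DMSO-dissolved compounds. Run in the same wells as the luciferase agonist read.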

[2] = molecular target: Gonadotropin-releasing hormone receptor (Homo sapiens) (UniProt P30968); test: Human gonadotropin-releasing hormone receptor (GnRHR) small molecule agonists, calcium flux assay in GnRHR-HEK293 cells (AID 1920063); further: nearly all actives have a fitted effect of over 35% in size
Method in brief: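 Calcium-dye fluorescence, Ex/Em=480/540, recorded every 1 sec over 3 min after compound addition to GnRHR-HEK293 cells. Cells had been seeded 18 hours earlier and dye-loaded for 1 hour at 37 C. Fifteen concentrations, triplicates.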

[3] = molecular target: KiSS-1 receptor (Homo sapiens) (UniProt Q969F8); test: Human kisspeptin (KISS1R) small molecule agonists, calcium flux assay in KISS1R-HEK293 cells (AID 1920064; active means well fitted curve in the direction sought with a large enough effect in the repeat runs; an effect the other way counts as inactive or inconclusive)
Method in brief: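 Calcium flux read-out: kinetic fluorescence at Ex/Em=480/540, 1 s intervals over 3 min, after pin-tool compound addition to dye-loaded KISS1R-HEK293 cells. Fifteen concentrations, triplicates.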

[4] = G protein-coupled receptor (GPCR) small molecule agonists, calcium flux assay: HEK293 wild type cell line counter screen (AID 1920065)
Method in brief: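 Agonist mode; 18 h seeding at 37 C, 1 h dye load at 37 C; compounds pinned from DMSO, ATP as positive control; kinetic fluorescence 480/540 nm, 3 min, 1 s reads; 15 concentrations, triplicate.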

[5] = p53 small molecule agonists, cell-based qHTS assay with human liver microsomes (AID 1963577);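 further: p53 response element beta-lactamase reporter cells with liver microsomes plus NADPH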
Method in brief: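 Steps: plate p53RE-bla cells, incubate 5 h at 37 C; add compound in DMSO; add microsomes (0.5 mg/mL final) and NADPH (0.5 mg/mL final); incubate 16 h at 37 C; add LiveBLAzer, 2 h RT; read fluorescence.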

[6] = p53 small molecule agonists, cell-based qHTS assay with rat liver microsomes (AID 1963578)
Method in brief: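 Metabolic activation is supplied by rat liver microsomes with NADPH (each 0.5 mg/mL final). p53RE-bla cells incubate with compound 16 h at 37 C; reporter activity is measured by LiveBLAzer fluorescence.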

[7] = p53 small molecule agonists, cell-based qHTS assay with human liver microsomes: qHTS cell viability counter screen (AID 1963579); further: nearly all actives have a fitted effect of over 45% in size; further: potency means the concentration at half of the fitted maximal effect
Method in brief: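 After the 460/530 nm beta-lactamase read, CellTiter-Glo was added to the same wells and luminescence measured after 30 min at room temperature, giving viability of p53RE-bla cells treated 16 h with compounds plus microsomes and NADPH.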

[8] = p53 small molecule agonists, cell-based qHTS assay with rat liver microsomes: qHTS cell viability counter screen (AID 1963580); further: nearly all actives have a fitted effect of over 45% in size; further: potency means the concentration at half of the fitted maximal effect
Method in brief: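 Counter screen for cytotoxicity under metabolic activation: rat liver microsomes and NADPH, 0.5 mg/mL final each, added with compounds to p53RE-bla HCT-116 cells; 16 h at 37 C, then ATP luminescence read.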

[9] = p53 small molecule agonists, cell-based qHTS assay: qHTS cell viability counter screen (AID 1963581); further: nearly all actives have a fitted effect of over 45% in size; further: potency means the concentration at half of the fitted maximal effect
Method in brief: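 Cytotoxicity read-out: ATP-based luminescence (CellTiter-Glo, 30 min RT) measured in the same wells as the p53 reporter assay, HCT-116 p53RE-bla cells, 16 h compound exposure at 37 C.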

[10] = p53 small molecule agonists, cell-based qHTS assay (AID 1963582; active means well fitted activation curve with a large enough effect in the signal ratio in the repeat runs, not every such curve was filed as active; the % refers to the signal ratio)
Method in brief: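 Fluorescence intensity read-out of a beta-lactamase reporter under a p53 response element. Cells were exposed to DMSO-dissolved compounds for 16 h at 37 C, then developed with FRET substrate for 2 h at RT.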

[11] = molecular target: 5-hydroxytryptamine receptor 2A (Homo sapiens) (UniProt P28223); test: 5-hydroxytryptamine receptor 2A (HTR2A) small molecule agonists, cell-based qHTS assay (AID 1963587); further: nearly all actives have a fitted effect of over 30% in size
Method in brief: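 HTR2A-CHO cells, plated 18 h at 37 C/5% CO2, dye-loaded 1 h at 37 C; compounds in DMSO added by pin tool (agonist mode). Intracellular calcium flux read as kinetic fluorescence on FDSS over 2 min at 1 s intervals.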

[12] = molecular target: Muscarinic acetylcholine receptor M1 (Homo sapiens) (UniProt P11229); test: Cholinergic receptor muscarinic 1 (CHRM1) small molecule antagonists, cell-based qHTS assay (AID 1963588); further: nearly all actives have a fitted effect of over 40% in size; further: potency means the concentration at half of the fitted maximal effect
Method in brief: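 Compounds were tested at 15 concentrations in three independent runs. Dye-loaded CHRM1-CHO cells were exposed 5 min at room temperature before stimulation by acetylcholine added at 50nM. Intracellular calcium was read kinetically on FDSS for 3 min.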

[13] = molecular target: Muscarinic acetylcholine receptor M1 (Homo sapiens) (UniProt P11229); test: Cholinergic receptor muscarinic 1 (CHRM1) small molecule agonists, cell-based qHTS assay (AID 1963589); further: nearly all actives have a fitted effect of over 35% in size
Method in brief: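 Calcium flux read-out: kinetic fluorescence at 1 sec intervals after pin-tool compound addition to dye-loaded CHRM1-CHO cells (human M1). Agonist mode; 15 concentrations tested in triplicate independent runs.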

[14] = cAMP Responsive Elements (CRE) small molecule agonists, cell-based qHTS assay (AID 1963590)
Method in brief: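 Beta-lactamase reporter readout: LiveBLAzer B/G FRET substrate, 2 h at room temperature, added after 3 h compound treatment of CRE-bla HEK 293T cells at 37 C/5% CO2.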

[15] = cAMP Responsive Elements (CRE) small molecule antagonists, cell-based qHTS assay (AID 1963591; active means well fitted inhibition curve with a large enough effect in the signal ratio in the repeat runs, not every such curve was filed as active; the % refers to the signal ratio)
Method in brief: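 HEK293T CRE-bla; 18 h preincubation; compound pin-transfer; NKH477 0.25 uM final, 3 h, 37 C; LiveBLAzer FRET substrate 2 h RT.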

[16] = molecular target: Beta-2 adrenergic receptor (Homo sapiens) (UniProt P07550); test: Adrenergic beta2 receptor (ADRB2) small molecule antagonists, cell-based qHTS assay (AID 1963592); further: series mostly up to about 92 µM; nearly all actives have a fitted effect of over 50% in size
Method in brief: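 Assay format: CHO-ADRB2 cells, 18-20hr seeding at 37C/5% CO2, then compound plus 1nM isoproterenol agonist mix for 0.5hr RT. Homogeneous time-resolved fluorescence cAMP detection after 1hr, expressed as 665/615 nm ratio.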

[17] = molecular target: Beta-2 adrenergic receptor (Homo sapiens) (UniProt P07550); test: Adrenergic beta2 receptor (ADRB2) small molecule agonists, cell-based qHTS assay (AID 1963593); further: potency means the concentration at half of the fitted maximal effect;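 on activation: CHO cells stably overexpressing human ADRB2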
Method in brief: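 CHO cells stably over-expressing ADRB2 were plated overnight at 37C, then dosed with compounds plus a stimulation mix containing 100uM IBMX and 25uM Ro-20-1724 for 0.5hr at room temperature. cAMP was measured by HTRF competition, 1hr.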

[18] = molecular target: D(2) dopamine receptor (Homo sapiens) (UniProt P14416); test: Dopamine D2 receptor (DRD2) small molecule agonists, cell-based qHTS assay (AID 1963594); further: nearly all actives have a fitted effect of over 35% in size
Method in brief: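 HEK293 cells stably expressing DRD2 were cultured 24 h at 37 C, then given Ro20-1724 (0.1 mM final) and compounds for 10 min at room temperature. NKH477 (200nM) was then added for 30 min. cAMP was read by HTRF.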

[19] = molecular target: D(2) dopamine receptor (Homo sapiens) (UniProt P14416); test: Dopamine D2 receptor (DRD2) small molecule antagonists, cell-based qHTS assay (AID 1963595; active means well fitted inhibition curve with a large enough effect in the signal ratio in the repeat runs, with a control signal flat; the % refers to the signal ratio; further: potency means the concentration at half of the fitted maximal effect)
Method in brief: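 HTRF cAMP read-out at 665 and 620 nm emission (340 nm excitation). Antagonist mode: compounds were tested against 12 nM quinpirole in DRD2-HEK293 cells, with 200 nM NKH477 raising cAMP and 0.1 mM Ro20-1724 blocking its breakdown.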

[20] = molecular target: 5-hydroxytryptamine receptor 2A (Homo sapiens) (UniProt P28223); test: 5-hydroxytryptamine receptor 2A (HTR2A) small molecule antagonists, cell-based qHTS assay (AID 1963586); further: nearly all actives have a fitted effect of over 45% in size
Method in brief: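 CHO cells stably expressing human HTR2A were plated for 18 h at 37 C, then loaded with calcium dye for 1 h. Compounds were preincubated 5 min at room temperature before DOI (4 nM solution) was added. Kinetic fluorescence was read for 3 min.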

Measured: Potency

Muscarinic acetylcholine receptor M1 (Homo sapiens), sequence (P11229 whole entry, looked up): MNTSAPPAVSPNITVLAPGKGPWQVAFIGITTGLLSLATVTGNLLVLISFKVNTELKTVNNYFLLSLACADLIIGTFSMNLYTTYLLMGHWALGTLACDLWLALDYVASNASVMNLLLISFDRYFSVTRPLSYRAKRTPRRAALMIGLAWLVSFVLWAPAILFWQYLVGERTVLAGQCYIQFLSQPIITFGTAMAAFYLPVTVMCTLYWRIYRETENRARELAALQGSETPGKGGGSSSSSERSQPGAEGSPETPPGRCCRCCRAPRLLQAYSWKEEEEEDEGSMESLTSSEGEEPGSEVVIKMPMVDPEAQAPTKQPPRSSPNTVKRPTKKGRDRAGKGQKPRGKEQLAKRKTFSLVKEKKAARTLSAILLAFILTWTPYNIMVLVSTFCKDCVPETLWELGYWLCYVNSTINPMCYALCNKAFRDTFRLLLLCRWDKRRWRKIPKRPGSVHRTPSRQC
5-hydroxytryptamine receptor 2A (Homo sapiens), sequence (P28223 whole entry, looked up): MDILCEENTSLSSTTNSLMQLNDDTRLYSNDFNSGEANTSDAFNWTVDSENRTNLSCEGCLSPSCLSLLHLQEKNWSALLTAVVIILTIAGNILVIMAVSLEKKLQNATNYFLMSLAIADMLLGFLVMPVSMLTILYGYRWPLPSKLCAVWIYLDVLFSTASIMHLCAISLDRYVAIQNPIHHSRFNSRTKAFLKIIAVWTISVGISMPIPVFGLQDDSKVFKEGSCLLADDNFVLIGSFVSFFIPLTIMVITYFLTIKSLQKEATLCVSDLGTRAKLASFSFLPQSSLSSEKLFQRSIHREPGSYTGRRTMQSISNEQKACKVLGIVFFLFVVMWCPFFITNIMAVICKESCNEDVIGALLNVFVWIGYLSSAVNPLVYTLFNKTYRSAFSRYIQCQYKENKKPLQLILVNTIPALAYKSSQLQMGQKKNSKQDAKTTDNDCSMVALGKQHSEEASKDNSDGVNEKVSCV
D(2) dopamine receptor (Homo sapiens), sequence (P14416 whole entry, looked up): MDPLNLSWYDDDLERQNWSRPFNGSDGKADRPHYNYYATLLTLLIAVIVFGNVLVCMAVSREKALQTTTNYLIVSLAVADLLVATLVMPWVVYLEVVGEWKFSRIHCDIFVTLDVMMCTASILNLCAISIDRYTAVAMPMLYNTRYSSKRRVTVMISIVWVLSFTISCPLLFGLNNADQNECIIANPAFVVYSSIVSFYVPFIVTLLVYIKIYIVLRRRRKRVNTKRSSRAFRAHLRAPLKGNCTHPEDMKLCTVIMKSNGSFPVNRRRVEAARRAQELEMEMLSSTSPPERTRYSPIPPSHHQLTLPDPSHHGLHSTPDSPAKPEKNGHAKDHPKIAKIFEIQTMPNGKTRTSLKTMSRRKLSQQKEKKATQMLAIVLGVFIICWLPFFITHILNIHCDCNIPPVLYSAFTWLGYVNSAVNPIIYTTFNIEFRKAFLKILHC
Beta-2 adrenergic receptor (Homo sapiens), sequence (P07550 whole entry, looked up): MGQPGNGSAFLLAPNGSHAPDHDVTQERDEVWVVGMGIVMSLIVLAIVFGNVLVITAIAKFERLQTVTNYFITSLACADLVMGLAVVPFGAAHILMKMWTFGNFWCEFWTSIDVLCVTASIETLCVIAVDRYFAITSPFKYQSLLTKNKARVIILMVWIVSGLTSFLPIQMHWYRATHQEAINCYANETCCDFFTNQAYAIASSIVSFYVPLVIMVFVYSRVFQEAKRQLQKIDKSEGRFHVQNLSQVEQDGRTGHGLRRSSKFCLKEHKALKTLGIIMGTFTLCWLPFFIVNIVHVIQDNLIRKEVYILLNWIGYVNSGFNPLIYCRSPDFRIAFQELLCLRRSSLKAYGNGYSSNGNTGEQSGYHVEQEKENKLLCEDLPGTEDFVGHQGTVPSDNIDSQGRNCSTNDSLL
Gonadotropin-releasing hormone receptor (Homo sapiens), sequence (P30968 whole entry, looked up): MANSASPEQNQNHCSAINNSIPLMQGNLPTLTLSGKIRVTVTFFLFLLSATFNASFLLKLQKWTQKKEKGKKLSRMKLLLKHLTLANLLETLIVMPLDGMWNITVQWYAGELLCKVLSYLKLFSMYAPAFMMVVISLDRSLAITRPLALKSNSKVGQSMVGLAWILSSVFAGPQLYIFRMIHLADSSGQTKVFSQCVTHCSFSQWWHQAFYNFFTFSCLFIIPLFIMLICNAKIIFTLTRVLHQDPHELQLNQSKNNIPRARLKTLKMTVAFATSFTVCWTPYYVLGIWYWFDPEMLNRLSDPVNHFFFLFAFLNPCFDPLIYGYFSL
KiSS-1 receptor (Homo sapiens), sequence (Q969F8 whole entry, looked up): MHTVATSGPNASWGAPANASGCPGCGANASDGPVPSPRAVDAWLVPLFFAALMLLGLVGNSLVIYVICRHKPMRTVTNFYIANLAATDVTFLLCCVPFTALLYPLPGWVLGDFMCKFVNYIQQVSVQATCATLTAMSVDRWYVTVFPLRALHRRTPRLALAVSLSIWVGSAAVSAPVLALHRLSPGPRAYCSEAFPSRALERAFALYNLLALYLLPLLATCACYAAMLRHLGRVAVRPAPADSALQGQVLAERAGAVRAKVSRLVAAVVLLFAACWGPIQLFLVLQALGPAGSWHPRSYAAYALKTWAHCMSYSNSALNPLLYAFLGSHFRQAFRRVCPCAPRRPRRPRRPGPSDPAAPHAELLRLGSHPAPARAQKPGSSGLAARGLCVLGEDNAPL

Nc1nc(-c2ccc([N+](=O)[O-])cc2)cs1
not listed: [20]
inactive: all other assays above

CCCCCCCCN
not listed: [9] | [11] | [17]
inactive: all other assays above

O=C(/C=C/c1ccc(O)c(O)c1)O[C@@H]1C[C@](O)(C(=O)O)C[C@@H](O)[C@H]1O
not listed: [16] | [17] | [19] | [20]
inactive: all other assays above

O=c1[nH]cnc2ccccc12
not listed: [5] | [10] | [15] | [18]
inactive: all other assays above

CCc1nccnc1C
not listed: [5] | [17]
inactive: all other assays above

COc1ccc(-c2coc3cc(O)ccc3c2=O)cc1
not listed: [2] | [4] | [10] | [11] | [14] | [15]
inactive: all other assays above

CCOC(=O)C1=NN(c2ccc(Cl)cc2Cl)C(C)(C(=O)OCC)C1 (configuration not stated)
not listed: [6] | [10] | [12] | [17]
inactive: all other assays above

CCCCCCCC[N+](CCCCCCCC)(CCCCCCCC)CCCCCCCC
active: [1] 8.62 µM | [7] 18.2 µM | [8] 16.2 µM | [9] 4.57 µM | [19] 24.3 µM
not listed: [2] | [10] | [14] | [15] | [17] | [20]
inactive: all other assays above

C/C=C(/C(=C/C)c1ccc(O)cc1)c1ccc(O)cc1
active: [1] 15 µM | [12] 2.9 µM
not listed: [8] | [9] | [10] | [11] | [14] | [20]
inactive: all other assays above

O=C(C1CCCCC1)N1CC(=O)N2CCCc3ccccc3C2C1 (configuration not stated)
not listed: [2] | [14] | [15] | [17]
inactive: all other assays above

CC(C)CCOC(=O)CC(C)C
not listed: [3] | [12] | [16]
inactive: all other assays above

CCCCCCCCCCCCCCCC[N+](C)(C)CCN(Cc1ccc(OC)cc1)c1ncccn1
active: [1] 26.6 µM
not listed: [7] | [9] | [14] | [15] | [16] | [17] | [19] | [20]
inactive: all other assays above

CCCCOc1ccc(C(=O)CCN2CCCCC2)cc1
active: [12] 10.3 µM | [17] 13.3 µM
not listed: [7] | [10] | [16] | [20]
inactive: all other assays above

CCOC(=O)OCC/C(SC(=O)OCC)=C(\C)N(C=O)Cc1cnc(C)nc1N
not listed: [2] | [11] | [19]
inactive: all other assays above
